Screens: PubChem BioAssay, several laboratories
The list is not random: actives were taken first. Their share in the collection is about 2.2%.
IEC-6 cytotox: kills IEC-6 intestinal cells in KLF5 counter-screen; IEC-6 cytotoxicity, luminescence viability; inhibition, % at 5 µM; 0.78% of 290,000 active;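 also: 0% = plate median of test compound wells and 100% = cytotoxic reference compound wells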
KLF5 inhibitor: inhibitors of KLF5 expression; inhibition, % at 5 µM; 0.23% of 290,000 active; DLD-1 KLF5 promoter-luciferase reporter, luminescence;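 active = inhibition above a per-plate limit of that plate's mean compound inhibition plus 3 SD, cut at about 60% in these data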;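 also: 0% = DMSO wells and 100% = LY294002 at 200 µM; higher means less KLF5 promoter-driven luciferase light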
Ba/F3 V617F tox: reduce viability of Ba/F3 cells dependent on JAK2V617F; Ba/F3 EpoR-JAK2V617F viability, ATP luminescence; inhibition, % at 5.6 µM; 1.1% of 220,000 active;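 active = inhibition above the campaign mean plus 3 SD over all tested compounds, cut at about 24% in these data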;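 also: cytokine-independent growth of Ba/F3 cells driven by EpoR plus mutant JAK2; 0% = DMSO-treated cells and 100% = JAK inhibitor I control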
BaF3 tox: parental Ba/F3 viability inhibition as JAK2V617F counter-screen. inhibition, % at 5.6 µM. AID 1486. 1.1% of 220,000 active. CellTiter-Glo ATP luminescence;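 active = inhibition above a per-campaign cutoff, the mean inhibition of all tested compounds plus 3 SD, cut at about 27% in these data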;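 also: 0% = DMSO wells and 100% = JAK Inhibitor I control wells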
APP 5UTR inh: APP translation inhibition. 0.82% of 190,000 active. inhibition, % at 2 µM. SH-SY5Y APP 5'UTR-luciferase reporter, luminescence;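 active = inhibition above a set limit, derived from the sample mean plus 3 SD, cut at about 45% in these data; inconclusive = one replicate passes the limit while the other fails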
aSyn 5UTR inh: MLPCN primary screen, SNCA 5' untranslated region | alpha-synuclein 5'UTR reporter, inhibitor activity | inhibition, % (tested at 7.5 µM) | 0.82% of 300,000 active; in the data active = inhibition above about 60%; inconclusive = no clear call, values can overlap the other calls;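 also: H4 neuroglioblastoma cells stably carrying SNCA 5'UTR luciferase fusion; 0% = DMSO wells and 100% = positive control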
IEC-6 tox confirm: IEC-6 cytotoxicity, confirmation assay; 63% of 1,900 active; inhibition, % at 5 µM; shares compounds with IEC-6 cytotox; IEC-6 rat intestinal epithelial viability, luminescence;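 also: 0% = vehicle and 100% = reference cytotoxic drug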
Numbers without * were called inactive; ? = inconclusive; · = no result given. Rule as the data show it, unless noted: active = inhibition above about 22%; inactive = the rest.

SMILES	IEC-6 cytotox	KLF5 inhibitor	Ba/F3 V617F tox	BaF3 tox	APP 5UTR inh	aSyn 5UTR inh	IEC-6 tox confirm
Cc1cccc(CS(=O)(=O)Cc2ccc(C(=O)NC(C)c3ccccc3)o2)c1 (stereo not given)	-6	0	·	·	·	14	·
Cc1c(C(=O)C(=O)N2c3ccccc3CC2C)c2ccccc2n1C (stereo not given)	9	4	3	8	-7	-8	·
CC1=Nc2cc(C(=O)NCCN3CCOCC3)ccc2Sc2c(C)ccc(C)c21	33*	14	·	·	·	50	32*
Cc1ccc(NC(=O)CN(C)C(=O)CNC(=O)c2sc3ccccc3c2Cl)cc1	·	·	·	·	·	-59	·
c1ccc(-c2noc(-c3cccnc3)n2)nc1	7	-112	3	9	-75	-48	·
CCN1CCN(c2ccc(S(=O)(=O)N3CCCCC3)cc2NC(=O)c2cccc(C(F)(F)F)c2)CC1	·	·	·	·	·	17	·
O=C(Nc1ccc(Oc2ccc(NC(=O)Nc3ccccc3Cl)cc2)cc1)Nc1ccccc1Cl	15	1	-2	1	·	-6	-2
CCC1CCCCN1CCCNC(=O)Cn1cnc2sc(C)c(S(=O)(=O)N3CC(C)CC(C)C3)c2c1=O (stereo not given)	4	-41	·	·	·	26	·
COC(CNS(=O)(=O)c1cc2c3c(c1)CCN3C(=O)CC2)OC	0	-7	·	·	·	8	·
O=C(Nc1ccc2oc(-c3ccncc3)nc2c1)c1ccccc1	-2	-32	-3	0	-1	-17	·
Cc1cc(NC(=O)c2ccc3c(c2)OCO3)no1	4	-106	-3	3	-92	-60	·
COc1ccc(CCNC(=O)c2cc3c(=O)n4cccc(C)c4nc3n(Cc3ccco3)c2=N)cc1OC	36*	-3	·	·	·	2	1
O=[N+]([O-])CC(c1ccc(F)cc1)c1c[nH]c2ccccc12 (stereo not given)	47*	32	·	·	·	1	29*
Cc1ccc2c(CNCc3ccccc3)cc(=O)oc2c1	28*	40	·	·	·	-65	29*
Cc1ccc(Nc2nc(-c3ccncc3)cs2)cc1	27*	-93	0	7	-129	-331	84*
CCOC(=O)c1c(C)oc2cc(Cl)c(O)c(CN(C)C)c12	6	-91	0	2	·	-57	·
COC(=O)c1cc(C)nc2c1C(=O)C(=O)C=C2N1CCOCC1	20	26	·	·	·	37	·
N#C/C(=C(/O)CCl)c1nc2c(s1)CCc1ccccc1-2	-1	-11	·	·	·	-29	·
O=C(N/N=C/c1cccs1)c1cc(C2CC2)nc2ccccc12	5	22	2	8	15	2	·
O=C(NCCOc1ccccc1F)c1cc([N+](=O)[O-])ccc1N1CCOCC1	49*	43	·	·	·	-36	41*
Oc1c(C(Nc2ccccn2)c2ccccn2)ccc2cccnc12 (stereo not given)	-6	15	3	6	26	54	·
CCC(C)NS(=O)(=O)c1ccc(NC(C)=O)cc1 (stereo not given)	5	-4	0	2	-27	1	·
CCOc1ccc(N(CC(=O)N/N=C/c2ccccn2)S(=O)(=O)c2ccc(Cl)cc2)cc1	4	-42	·	·	·	·	·
CC1=CC(C)(C)N(S(=O)(=O)c2ccc(C)cc2)c2cc(C)ccc21	92*	60	82*	85*	96*	52	61*
CCCC/C(C)=N/NC(=O)CN(c1ccc(Br)cc1)S(=O)(=O)c1ccccc1	3	10	-2	8	4	-7	·
SMILES	IEC-6 cytotox	KLF5 inhibitor	Ba/F3 V617F tox	BaF3 tox	APP 5UTR inh	aSyn 5UTR inh	IEC-6 tox confirm
Cn1cc([N+](=O)[O-])c(C(=O)Nc2sc3c(c2C#N)CCC3)n1	92*	14	·	·	·	64*	29*
COc1ccc(-c2cc(C(=O)N3CCN(c4ccccc4)CC3)c3ccccc3n2)cc1	28*	-5	2	10	75*	-35	6
Cn1c(=O)[nH]c(=O)c2c1nc([N+](=O)[O-])n2Cc1ccccc1	38*	-3	95*	77*	·	-42	10
c1ccc(CN2CCC(Nc3nc(-c4cccnc4)nc4ccccc34)CC2)cc1	24*	-31	3	9	5	-83	19
Cc1cc([N+](=O)[O-])nn1CC(=O)Nc1ccc(Cl)cn1	5	-10	2	3	-8	10	·
CN(C(=O)C1CCCCC1)C1CCS(=O)(=O)C1 (stereo not given)	·	·	·	·	·	-8	·
O=C(CSc1nc2ccccc2n1-c1ccccc1)Nc1ncc(Cl)cc1Cl	64*	27	2	1	3	52	39*
Clc1ccc(Cn2ncc3c(NCc4ccccc4)ncnc32)cc1	28*	45	2	10	23	-26	27*
O=C(Nc1ccccc1N1CCOCC1)c1cccc(Oc2ccccc2)c1	-9	15	·	·	·	-21	·
Nc1nc(CCl)nc(Nc2cccc3ccccc23)n1	91*	-5	100*	28*	·	-18	8
Cc1ccc(S(=O)(=O)/N=C2/C=C(Sc3ncn[nH]3)C(=O)c3ccccc32)cc1	26*	-23	73*	72*	64*	·	-3
N#C/C(=N/Nc1ccc(OC(F)(F)F)cc1)C(N)=S	28*	-61	50*	68*	·	-71	35*
OCC[n+]1ccc(/C=C/c2c[nH]c3ccccc23)cc1	56*	6	90*	84*	16	-12	5
CCCCSCCCNC(=O)c1ccc(CS(=O)(=O)c2ccccc2OC)o1	-2	-23	·	·	·	22	·
CCc1ccc(/C(C)=N/NC(=O)c2ccccn2)cc1	0	-5	-4	6	13	-35	·
O=C(c1cccc(N2CCCC2=O)c1)N1CCN(c2cccc(Cl)c2)CC1	44*	13	·	·	·	12	17
COc1ccccc1CC(=O)Nc1cccc(S(=O)(=O)N2CCOCC2)c1	-1	-26	·	·	·	-1	·
COc1ccc(NC(=O)CSc2ccc3nnc(-c4ccccn4)n3n2)c(OC)c1	-3	-26	·	·	·	-7	·
CC(NC(=O)CSc1ncccn1)c1ccc(Cl)cc1Cl (stereo not given)	-7	-22	-3	9	-8	-2	·
O=C(OCn1ncc(Br)c(Br)c1=O)c1ccc(F)cc1	36*	26	85*	93*	96*	64*	62*
CCOC(=O)C1CCCN(C(=O)c2ccc3nc(-c4cccc(OC)c4)oc3c2)C1 (stereo not given)	30*	-51	·	·	·	-30	15
C(=C\c1nnc2c3ccccc3ncn12)/c1ccccc1	60*	1	82*	69*	72*	53	20
CC1(C)Cc2nc3sc4c(SCC(=O)NCc5ccccc5)ncnc4c3cc2CO1	48*	15	53*	36*	67*	64*	51*
COc1ccc(CSc2nnc(-c3ccncc3)n2C)cc1F	4	-14	·	·	·	-94	·
N#CC1CC(c2ccccc2)Nc2cc(Cl)ccc2N1 (stereo not given)	40*	-64	2	-1	·	-331	21
COc1ccccc1C(=O)N(Cc1ccc(Cl)cc1)C1CCS(=O)(=O)C1 (stereo not given)	-6	-43	·	·	·	-5	·
